Screens as filed in PubChem BioAssay.
The full list was thinned out, with hits kept by preference.
RBX1-CUL1 inh – blocks human RBX1-Cullin-1 di-ubiquitin formation | P62877+Q13616 | in vitro K48 di-Ub FRET, acceptor:donor ratio, 45 min | inhibition, % at 10 µM | 0.6% of 140,000 active; in the data active = inhibition above about 25%
Target sequence (P62877 whole entry, looked up): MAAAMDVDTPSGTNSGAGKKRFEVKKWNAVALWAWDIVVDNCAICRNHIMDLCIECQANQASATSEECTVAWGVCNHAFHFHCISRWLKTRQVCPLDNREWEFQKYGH
Target sequence (Q13616 whole entry, looked up): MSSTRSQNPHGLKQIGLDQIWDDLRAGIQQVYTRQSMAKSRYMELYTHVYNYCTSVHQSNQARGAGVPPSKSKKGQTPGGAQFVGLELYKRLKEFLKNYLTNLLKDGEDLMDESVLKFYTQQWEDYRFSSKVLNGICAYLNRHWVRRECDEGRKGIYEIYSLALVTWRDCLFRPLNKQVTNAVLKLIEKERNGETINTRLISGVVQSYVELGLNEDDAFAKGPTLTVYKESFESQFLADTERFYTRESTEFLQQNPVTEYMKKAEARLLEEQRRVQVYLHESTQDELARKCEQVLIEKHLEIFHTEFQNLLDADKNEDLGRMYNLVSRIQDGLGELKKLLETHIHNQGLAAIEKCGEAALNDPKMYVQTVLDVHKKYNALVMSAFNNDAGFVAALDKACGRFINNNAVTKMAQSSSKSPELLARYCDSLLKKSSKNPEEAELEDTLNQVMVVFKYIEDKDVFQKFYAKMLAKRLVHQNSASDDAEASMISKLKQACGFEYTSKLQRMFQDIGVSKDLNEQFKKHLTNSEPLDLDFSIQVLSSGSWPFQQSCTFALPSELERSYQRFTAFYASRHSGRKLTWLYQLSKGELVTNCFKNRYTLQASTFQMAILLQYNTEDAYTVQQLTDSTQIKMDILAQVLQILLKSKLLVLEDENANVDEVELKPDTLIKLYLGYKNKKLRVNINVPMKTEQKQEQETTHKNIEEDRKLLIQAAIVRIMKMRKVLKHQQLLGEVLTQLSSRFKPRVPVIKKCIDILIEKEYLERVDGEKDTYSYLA
A number is an active result; 0 = inactive.

SMILES	RBX1-CUL1 inh
COC[C@H]1CCCN1Cc1ccc(-c2nc(CCn3cccn3)cc(=O)[nH]2)cc1	0
CCOC(=O)C1C(CN2CCN(c3ccccc3)CC2)=NC(=O)NC1c1ccc(C)cc1 (stereo not drawn)	0
CCCc1[nH]nc2c1C(c1c(C)nn(-c3ccc(C)cc3)c1Cl)C(C#N)C(=N)O2 (stereo not drawn)	0
Cc1ccc(C(=O)c2coc3c2C(=O)C(=O)c2ccccc2-3)cc1	0
COc1cc(/C=C2/C(=O)N(c3ccc(Cl)c(Cl)c3)N=C2C)cc(OC)c1O	0
COc1cc(/C=C2\C(=O)N(c3ccc(S(N)(=O)=O)cc3)N=C2C)cc(OC)c1OC	32
COc1ccc(Cl)cc1/C=C1\C(=O)NC(=S)N(c2ccc(C)cc2C)C1=O	0
CCn1c(SC(C)C(=O)NC(c2ccccc2)c2ccccc2)nnc1-c1ccc(N)cc1 (stereo not drawn)	0
N=c1c(C(N)=O)cc2c(=O)n3ccccc3nc2n1CCN1CCOCC1	0
CN1C(=O)/C(=C/c2ccc(N3CCCC3)cc2)C(=O)NC1=S	0
CCCCN(C)C(=O)C1CCCN(c2nc(C)c3ccc(S(C)(=O)=O)cc3n2)C1 (stereo not drawn)	0
CN(C(=O)c1coc(COc2ccccc2F)n1)C1CCCCC1	0
O=C(NCCC1=CCCCC1)c1cc(-c2ccco2)nc2ccccc12	42
O=C1C(=C/C=C/c2ccccc2Cl)C(=O)N(c2ccccc2)C(=S)N1c1ccccc1	0
CC1=NN(c2ccc(C)cc2C)C(=O)C1=Nc1ccc(N(C)C)cc1	0
O=C(N=C(Cc1ccccc1)C(=O)N1CCC(Cc2ccccc2)CC1)c1ccccc1	0
Cc1cc(C)n(C(=O)C2C(C)ON(c3ccccc3)C2c2ccccc2)n1 (stereo not drawn)	0
Cc1ccc(OCCCCN2CCNCC2)c(C(C)(C)C)c1	25.1
CN(C(=O)c1nn2c(c1Cl)NC(c1ccco1)CC2C(F)(F)F)c1ccc(OC(F)(F)F)cc1 (stereo not drawn)	0
C1=C(CCNCc2ccccn2)CCCC1	0
COc1ccc(C2C(C(=O)Nc3ccccc3)C(C)=Nc3nc(-c4ccccc4)nn32)c(OC)c1 (stereo not drawn)	0
O=C1CSc2nc(-c3cnccn3)nn21	0
NC(=O)Cn1nnc2c(sc3nc4c(c(-c5ccccc5)c32)CCC4)c1=O	0
COc1ccc(CNc2c(F)c(F)c3nc4snc(C)c4cc3c2F)cc1	0
COc1ccc(N2CCN(C(=O)Cc3ccccc3F)CC2)cc1	0
SMILES	RBX1-CUL1 inh
O=C(O)c1ccc(N2N=C(c3ccccc3)/C(=C/c3ccco3)C2=O)cc1	33.1
Cc1ncsc1CCCNC(=O)CCN1Cc2ccccc2OC(c2ccccc2F)C1 (stereo not drawn)	0
Cc1cccc(N2C(=O)/C(=C/c3cccn3-c3cccc(C(F)(F)F)c3)C(=O)NC2=S)c1C	53.4
Cc1nc(SCC(=O)N(C)C)c2c3c(sc2n1)CCCC3	0
Cc1ccc(N2NC(=O)/C(=C/c3cc4c(cc3Cl)OCO4)C2=O)cc1C	65
COc1ccc(/C=C2\SC(=S)N(C3CCCCC3)C2=O)cc1O	0
Cc1cccc(C2=NN3C(=N)/C(=C\c4cc(C)n(Cc5ccccc5)c4C)C(=O)N=C3S2)c1	0
Cc1ccc2nc(SCc3cccc(Cl)c3)nc(C)c2c1	0
COc1ccc(-n2c(-c3ccccc3)nnc2-c2ccc(Cl)cc2)cc1	0
CC12CCC(C(=O)Nc3ccc(Br)cc3)(OC1=O)C2(C)C (stereo not drawn)	0
CCc1ccc(OCc2nnc(SCC(=O)Nc3ccccc3Cl)n2C)cc1	0
O=C(Nc1ccc(S(=O)(=O)NCc2ccccc2)cc1)c1ccncc1	0
Cc1ccc(NC(=O)c2ccco2)c(O)c1	0
CN=C1CC=C(Br)C=C(C(=O)/C=C/c2cccc(OC)c2)C1=O	44.1
Cc1nn(C)c(C)c1CCC(=O)NCc1nc(-c2ccc(NC(=O)Cc3ccccc3)cc2)oc1C	39
O=C(O)c1ccc2c(c1)C1C=CCC1C(C1CC=CCC1)N2 (stereo not drawn)	101
COc1ccc(-c2ccc(OC)c(OC)c2OC)c(OC)c1OC	0
CC1=NC2=C(C(=O)c3ccccc32)C(c2cccc(Br)c2)C1[N+](=O)[O-] (stereo not drawn)	0
Cc1ccc(-n2nc(C)c3c2OC(=N)C(C#N)C3c2c(F)cccc2Cl)cc1 (stereo not drawn)	0
O=C(O)c1ccccc1-c1occ(C(=O)c2ccccc2)c1C(=O)O	0
Cc1c(C(=O)O)ccc2c1N[C@@H](c1ccc(F)cc1)[C@H]1CC=C[C@@H]21	76.0
COc1c(I)cc(I)cc1/C=C1/C(=O)NN(c2ccc(Cl)cc2)C1=O	46.5
CSc1ccccc1C(=O)NCc1c(C)ncc2c1CCN(C(=O)c1ccccc1-n1cccn1)C2	0
O=C(O)CN1C(=O)/C(=C\c2ccccc2Sc2ccc(Cl)cc2)SC1=S	103.1
O=C(/C=C/c1ccco1)c1ccc(Cl)c(Cl)c1	0
SMILES	RBX1-CUL1 inh
O=C1c2ccccc2OCC1(CO)Cc1ccc2c(c1)OCO2 (stereo not drawn)	0
OCCc1cn(CC2CCN(Cc3cccc4ncccc34)CC2)nn1	0
CCOc1cccc(CNC(C)(C)CO)c1OCc1ccc(Cl)cc1Cl	0
Cc1ncsc1CCC(=O)N1CCc2c(cnc(C)c2CNC(=O)/C=C/c2cccs2)C1	0
C=CCNc1ccc(-c2ccccc2)cc1	0
O=C(Cc1ccccc1)Nc1cc(Cl)ccc1O	0
Cn1c(=Nc2ccccc2)ssc1=Nc1ccccc1	0
Cc1nc(CN2CCN(C(=O)Cn3nnnc3CN(C)C(C)C)CC2)cs1	0
CCN1CC=C2C(C#N)C(=N)C(C#N)(C#N)C(c3cc(OC)c(OC)c(OC)c3)C2C1 (stereo not drawn)	0
O=C(CSc1nc(-c2ccccc2)cc(=O)[nH]1)NCc1cccs1	0
CN=C1CC=CC=C(C(=O)/C=C/c2cccc(C#N)c2)C1=O	49.4
O=C1c2ccccc2NC1C=NCCO (stereo not drawn)	0
Cc1cc(C(F)(F)F)n2nc(N)c(N=Nc3cccc(C(F)(F)F)c3)c2n1	0
COc1cc(CN2CCCC2)ccc1OCC(O)CN1CCCCCCC1 (stereo not drawn)	0
COCCOC1CCN(Cc2cc(OC)ccc2OCC(O)CN(C)C)CC1 (stereo not drawn)	0
CC1=C(C#N)c2nc(N)c(C#N)c(C)c2/C1=C\c1ccc(OCc2cccc(C(=O)O)c2)cc1	98.4
CCNC(=O)N1CCNC(=O)C1CC(=O)N1CCN(c2ccccc2)CC1 (stereo not drawn)	0
COc1cc(C=C2C(=O)NC(=S)NC2=O)c(Cl)cc1O	0
CCCCSc1nnc2c(n1)OC(c1ccc(-c3ccc([N+](=O)[O-])cc3C)o1)N(C(C)=O)c1ccccc1-2 (stereo not drawn)	0
CC(=O)Oc1cccc(/C=C2/C(=O)NN(c3cccc(Cl)c3)C2=O)c1	25.6
CC1=NN(c2ccc(S(N)(=O)=O)cc2)C(=O)C1=Nc1ccc(N(C)C)cc1	64
Fc1ccc(C2Nc3ccc(C(F)(F)F)cc3C3C=CCC32)cc1 (stereo not drawn)	0
CCCOC(=O)c1ccc(N2CC(C(=O)OC(C)C(=O)c3ccc(C)cc3)CC2=O)cc1 (stereo not drawn)	0
c1ccc(CCNCCCN2CCOCC2)cc1	0
CCc1ccccc1-n1c(C)cc(/C=C2\C(=O)NC(=O)N(c3cccc(C)c3)C2=O)c1C	0
Cn1c2ccccc2c2nc(Cl)nnc21	0
COc1ccc2cccc(/C=C3\C(=O)NN(c4ccc(Cl)c(Cl)c4)C3=O)c2c1	0
